BoNT-A LC inh2 – BoNT/A light chain protease inhibitors, primary screen, biochemical, flow cytometry, MLPCN library; Botulinum neurotoxin type A light chain protease (Clostridium botulinum A str. ATCC 3502); multiplex microsphere protease substrate cleavage; inhibition, % at 10 µM; 360,000 tested, 0.17% active; AID 588499, 2011; note: plate controls were buffer without enzyme for full effect and enzyme alone for no effect
VHR inh abs – VHR1 phosphatase inhibitors, primary screen, biochemical, absorbance, uHTS. Dual specificity protein phosphatase 3 (Homo sapiens), P51452. recombinant VHR phosphatase, pNPP absorbance. inhibition, % at 13.3 µM. 290,000 tested, 0.52% active. AID 1654, 2009; in the data active = inhibition above about 50%
Target sequence (P51452 whole entry, looked up): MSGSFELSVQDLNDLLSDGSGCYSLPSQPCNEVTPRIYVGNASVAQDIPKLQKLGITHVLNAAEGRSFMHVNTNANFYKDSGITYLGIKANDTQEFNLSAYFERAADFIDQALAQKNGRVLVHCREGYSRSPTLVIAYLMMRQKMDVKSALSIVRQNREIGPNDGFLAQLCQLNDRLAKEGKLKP
Autofluor counter – counter-screen for toxin protease inhibitors: compound fluorescence; compound autofluorescence counterscreen, microsphere flow cytometry; hits give high values; 360,000 tested, 3.1% active; fluorescence intensity (concentration not given with the values); in the data active = fluorescence intensity above about 16000; inconclusive = no clear call, values can overlap the other calls
MazF activator – activators of E. coli MazEF toxin-antitoxin RNase, primary screen, biochemical, fluorescence, uHTS. Endoribonuclease toxin MazF (Escherichia coli (strain K12)), P0AE70. FAM/BHQ RNA-DNA oligo cleavage fluorescence, 5 h. activation, % at 20 µM. 350,000 tested, 0.32% active. AID 504720, 2011; in the data active = activation above about 50%
Target sequence (P0AE70 whole entry, looked up): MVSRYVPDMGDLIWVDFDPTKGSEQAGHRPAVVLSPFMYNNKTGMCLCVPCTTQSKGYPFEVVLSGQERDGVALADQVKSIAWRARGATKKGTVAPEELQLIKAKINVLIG
BoNT-F LC inh – BoNT/F light chain protease inhibitors, primary screen, biochemical, flow cytometry, MLPCN library | Multiplex microsphere protease cleavage assay | inhibition, % at 10 µM | 360,000 tested, 0.22% active | Botulinum neurotoxin type F light chain protease (Clostridium botulinum) | AID 588497, 2011; in the data active = inhibition above about 35%, passing the limit was not always enough; inconclusive = no clear call, values can overlap the other calls; note: plate controls were buffer without enzyme for full effect and enzyme alone for no effect
Anthrax LF prot – Bacillus anthracis LF protease inhibitors, primary screen, biochemical, multiplex microsphere, MLPCN library; multiplex microsphere protease cleavage assay; inhibition, % at 10 µM; 360,000 tested, 0.12% active; note: plate controls were buffer without enzyme for full effect and enzyme alone for no effect
An asterisk follows results filed as active; ? = inconclusive; / = no result given. Hits are enriched below; roughly 4.1% of the tested compounds scored in any of these assays. Cut-off read from the data, not from the text of the source, unless noted: active = inhibition above about 30%; inconclusive = no clear call, values can overlap the other calls; inactive = below that.

SMILES | BoNT-A LC inh2 | VHR inh abs | Autofluor counter | MazF activator | BoNT-F LC inh | Anthrax LF prot
O=C(c1cccc(C(F)(F)F)c1)N1CCCC1 | ? | 17 | 16789* | -6 | -5 | -3
COc1ccccc1C(=O)Nc1ccc2c(c1)nc(CCNC(C)=O)n2C | -3 | 1 | 21508* | -1 | -1 | -1
Cc1ccc(NC(CC(=O)c2ccccc2)C(=O)O)cc1Cl (configuration not stated) | 1 | 30 | 4785 | 9 | 3 | 0
COC(=O)c1ccc(CNC(=O)c2ccc(OCC(=O)N3CCOCC3)c(OC)c2)cc1 | -2 | / | 5523 | 1 | -5 | 4
COc1ccc(NCc2nnc(SCC(=O)Nc3cc(C)cc(C)c3)o2)cc1 | ? | -4 | 21267* | -2 | -2 | -3
COc1ccc(-n2c(SCC(=O)NCCC(C)C)nc3ccsc3c2=O)cc1 | 1 | 18 | 21316* | 0 | 5 | -3
CCOc1ccc(NCc2cccn2-c2nnc(N3CCC(C(=O)NCCCN4CC(C)CC(C)C4)CC3)s2)cc1 (configuration not stated) | 0 | 13 | 5095 | 25 | -11 | -7
Cc1cc(C)c(NC(=O)CS(=O)CC(=O)N2CCN(c3ccccc3)CC2)c(C)c1 (configuration not stated) | 0 | -4 | 16393* | 2 | -2 | -2
CCCOc1ccc(C(=O)N2CCCC2)cc1OC | ? | 13 | 19871* | 0 | -1 | 1
CN1CCN(CC(=O)Nc2c(C(=O)C3CC3)oc3ccccc23)CC1 | 1 | 18 | 22556* | 0 | 0 | -1
CC1CC(C)CN(C(=O)c2cc3c(=O)n4ccccc4nc3s2)C1 (configuration not stated) | 2 | 10 | 5897 | 5 | 3 | -1
CCCCN1C(=O)/C(=C2/Sc3ccc(OC)cc3N2CC)SC1=S | 2 | 22 | 4339 | 71* | ? | -6
CSc1ccccc1NC(=O)c1cnccn1 | ? | 3 | 16758* | 5 | -6 | -2
Cc1oc2ccc(OC(=O)N3CCOCC3)cc2c1C(=O)OC(C)C | -2 | 8 | 23451* | 7 | -5 | -5
Cc1ccc(C2=[N+]([O-])C3(CCCCC/C3=N\NC(N)=O)N(O)C2(C)C)o1 (configuration not stated) | 0 | -18 | 2485 | 10 | -3 | 3
CCN(CC)c1ccc(Nc2nc(-c3cccnc3)cs2)cc1 | 2 | 57* | 3218 | 10 | -17 | -6
C=C(C)CN(CC)c1nc(N)c(C#N)c(CC#N)c1C#N | ? | -10 | 20294* | 9 | 0 | -1
C=CCn1c(=N)n(CC(=O)c2ccc(Br)s2)c2ccccc21 | 6 | -2 | 3184 | 28 | -2 | 3
COc1ccc(OCc2n[nH]c(=S)n2-c2ccc(C)cc2)cc1 | 1 | -22 | 2240 | 5 | 1 | -2
COc1ccccc1-n1nnnc1SCC(=O)Nc1ccccc1 | 0 | 4 | 3478 | 15 | -19 | -9
Cc1nc(C(=O)Nc2ccc(Cl)cc2Cl)nn1-c1cc(OC(C)C)c(Cl)cc1Cl | 0 | 14 | 9951 | 1 | 7 | 6
O=C(CCS(=O)(=O)c1ccc(Br)s1)NCc1ccc2c(c1)OCO2 | ? | 8 | 22950* | -1 | 1 | 0
CC1(C)CC(=O)C(C(C2=C(O)CC(C)(C)CC2=O)c2cccnc2)C(=O)C1 (configuration not stated) | 1 | 6 | 4231 | 7 | 6 | 2
CCOC(=O)c1cc2cc3ccccc3cc2[nH]1 | 4 | 13 | 8411 | 3 | 3 | 2
O=C(NCC1CC1)c1cccc2c1C(=O)c1ccc(N3CCCC3)cc1S2(=O)=O | 2 | / | 4247 | -151 | -1 | 2
SMILES | BoNT-A LC inh2 | VHR inh abs | Autofluor counter | MazF activator | BoNT-F LC inh | Anthrax LF prot
CCOc1ccccc1NC(=O)c1cc2ccccc2oc1=O | 4 | 30 | 3036 | -22 | 40* | 10
COc1ccc(CNC(=O)CC(C)S(=O)(=O)c2ccc3c(c2)NC(=O)CO3)cc1 (configuration not stated) | 0 | 4 | 6234 | 6 | -1 | 0
COc1ccc(C(=O)Oc2coc(CSc3nnc(NC(=O)c4cccs4)s3)cc2=O)cc1 | 0 | 11 | 2075 | -6 | 3 | 0
CCOC(=O)C1=C(COC(=O)CCc2ccccc2)NC(=O)NC1C (configuration not stated) | 0 | / | 4018 | 4 | 0 | 0
O=C(Nc1nc(OCCN2CCCC2=O)cnc1/C=C\c1ccccc1)c1cc2ccccc2s1 | 0 | / | 3479 | / | -2 | -7
CC(C)CCNC(=O)c1ccc(CSCc2cccc(F)c2)o1 | 5 | 16 | 17562* | -20 | 4 | -4
COc1ccc(N2CC(C(=O)N[C@@H](CC(C)C)C(=O)NC3CCCCC3)CC2=O)cc1 (some centres not stated) | 0 | 56* | 5197 | 3 | 7 | -2
N=c1c2c(-c3ccccc3)c(-c3ccccc3)n(Cc3ccccc3)c2ncn1CCO | ? | 36 | 22944* | 31 | -1 | -1
O=c1n(S(=O)(=O)c2cccc3cccnc23)c2ccccc2n1S(=O)(=O)c1cccc2cccnc12 | 7 | 35 | 20693* | -15 | 8 | -1
COc1ccc(C)cc1NC(=O)Nc1ccc(Br)cn1 | 5 | 22 | 18723* | 4 | 10 | 1
O=C(NCCCCNC(=O)c1ccccc1Br)c1ccccc1Br | 0 | / | 5898 | 0 | 12 | -1
CCOC(=O)c1ccccc1NC(=O)COC(=O)c1c(CC)noc1C | / | / | / | -2 | / | /
COc1cccc(NC(=O)CN2CCC(C)CC2)c1 | ? | 16 | 22557* | 2 | 0 | 0
Cc1ccc(O)c(N=NC2=C(O)CC(C)(C)CC2=O)c1 | 0 | -3 | 2025 | -4 | -3 | -2
CC(=O)c1c(O)cc(C)n(Nc2nc(C)cc(C)n2)c1=O | ? | -2 | 21656* | 7 | -3 | -2
Cc1cccc(C)c1NC(=O)C(=O)NCC1CCCN1S(=O)(=O)c1ccccc1 (configuration not stated) | -12 | / | 11818 | -4 | -12 | -4
CC(C)CC(=O)NC(=S)NNC(=O)c1ccc([N+](=O)[O-])cc1 | 0 | 26 | 2284 | 0 | -5 | 0
